Screens: PubChem, National Center for Advancing Translational Sciences (NCATS)
Sampled rows, rich in hits. Any-hit rate of the full collection: about 6.3%.
TGFb inhibitor: blocks TGF-b signaling; HepG2 CAGA-GFP TGF-b/SMAD3 reporter, GFP fluorescence, 18 h; TGF-beta stimulated, 500 pg/mL final; 410,000 compounds, 1.2% hits; AID 588855; Potency, µM (titrated, usually from 46.1 µM), most hits filed as inhibitors; also: nearly all actives have a fitted effect of over 65% in size
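Cell-based qHTS in HEPG2 carrying a CAGA-GFP Smad reporter; compounds added before 500 pg/mL final TGF-beta, 18 h incubation at 37 degrees C, GFP fluorescence quantified per cell by imaging cytometry.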
Gal4-VP16 FLuc: Gal4-VP16 reporter inhibition counter-screen | 310,000 compounds, 3.5% hits | AID 2546 | Potency, µM (titrated, usually from 53.6 µM), hits mostly inhibitors | Drosophila S2 Gal4-VP16 UAS-luciferase, luminescence, 20 h;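 also: Gal4-VP16 expression switched on by copper sulfate through the metallothionein promoter; nearly all actives have a fitted effect of over 50% in size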
ATXN viability: cell viability loss in ATXN counter-screen. S2 cells (HEK-293 line with an ATXN2-luciferase reporter) viability, CellTiter-Fluor protease fluorescence, 24 h. Potency, µM (titrated, usually from 56.7 µM), most hits filed as cytotoxic. AID 651635. 400,000 compounds, 0.49% hits; also: nearly all actives have a fitted effect of over 40% in size
ATXN2 expr inh: ATXN2 expression inhibition | HEK-293 ATXN2-luciferase reporter, luminescence, 24 h | 360,000 compounds, 0.72% hits | AID 1745845 | Potency, µM (titrated, usually from 57 µM), hits mostly inhibitors; also: nearly all actives have a fitted effect of over 55% in size
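ATXN2-luciferase reporter cells (luciferase flanked by upstream and downstream ATXN2 gene portions) were treated 24 h at 37 °C with compounds at up to 57 uM. SteadyGlo luminescence gave expression; GF-AFC fluorescence gave viability.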
RORgamma inh: ROR gamma (mouse) transcription inhibition. Potency, µM (highest dose often 53.6 µM), hits mostly inhibitors. AID 2551. 310,000 compounds, 5.4% hits. Drosophila S2 Gal4-RORgamma UAS-luciferase reporter, 20 h; also: nearly all actives have a fitted effect of over 60% in size
Target sequence (P51450 whole entry, looked up, the tested form may be a part): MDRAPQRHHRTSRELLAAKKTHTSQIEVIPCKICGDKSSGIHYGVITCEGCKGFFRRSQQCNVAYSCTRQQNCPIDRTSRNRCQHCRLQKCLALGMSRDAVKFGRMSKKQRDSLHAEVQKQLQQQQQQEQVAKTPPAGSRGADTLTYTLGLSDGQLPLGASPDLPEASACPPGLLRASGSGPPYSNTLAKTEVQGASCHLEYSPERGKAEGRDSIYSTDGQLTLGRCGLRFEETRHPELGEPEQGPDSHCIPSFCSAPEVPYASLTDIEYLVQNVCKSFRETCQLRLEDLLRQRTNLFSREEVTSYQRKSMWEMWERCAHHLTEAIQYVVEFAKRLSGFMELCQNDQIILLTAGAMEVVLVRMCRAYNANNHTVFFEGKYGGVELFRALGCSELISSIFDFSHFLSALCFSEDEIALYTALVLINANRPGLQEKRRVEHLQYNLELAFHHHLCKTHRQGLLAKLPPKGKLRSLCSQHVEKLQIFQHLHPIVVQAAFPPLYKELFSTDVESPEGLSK
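Read-out: Photinus luciferase luminescence; inhibitors lower reporter signal. Insect Schneider cells with Gal4-ROR gamma fusion under metallothionein promoter, UAS reporter; 700 uM final copper sulfate induction, 20 hr, ambient temperature.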
HepG2 tox: counter-screen for TGF-b inhibitors: cytotoxicity in HepG2 cells; HepG2 CAGA-GFP viability, ATP luminescence, 18 h; 410,000 compounds, 0.76% hits; AID 588856; Potency, µM (titrated, usually from 46.1 µM), most hits filed as cytotoxic
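HepG2 CAGA-GFP cells (1000/well, DMEM with 1% FBS) received compound, then TGF-beta at 500 pg/mL final, and were incubated 18 hours at 37 degrees C. Viability was read by CellTiter-Glo luminescence. Media-only wells were set as complete cell-killing and DMSO as no toxicity.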
A number is an active result; - = inactive; ? = inconclusive; . = no result given; ! = not active in a repeat; [ ] = another dose, or the depositor's remark. Calls follow the shape of the dose curve; as a rule, active = well fitted curve in the direction sought with a large enough effect; inconclusive = small, poorly fitted or top-dose-only effect, or another doubt; inactive = no such curve, though single readings can be large; an effect the other way counts as inactive or inconclusive.

SMILES	TGFb inhibitor	Gal4-VP16 FLuc	ATXN viability	ATXN2 expr inh	RORgamma inh	HepG2 tox
CC(=O)Nc1cc(NC(C)=O)cc(-c2nc3ccccc3[nH]2)c1	7.1µM!	-	32µM!	?	-	13µM!
CC1(C(=O)NS(=O)(=O)c2ccc(C#N)cc2)CCN1C(=O)c1ccccc1CCc1ccccc1 (stereo not drawn)	-	.	-	-	.	-
C(=C\c1ccccc1)/C=N/Nc1nc2ccccc2[nH]1	?	5.01µM	-	-	3.16µM	-
Cc1ccc2c(c1)N=C(c1ccccc1)CC(C(Cl)Cl)=N2	?	?	-	-	11.2µM	-
COc1ccccc1OCC(=O)N/N=C/c1cccc2cccnc12	-	?	-	-	18µM	-
C=CCNC(=S)N/N=C1\CCS(=O)(=O)c2ccccc21	-	?	-	-	18µM	-
COC(=O)[C@@H]1C[C@H]2CC[C@H](O)C[C@H]2N1Cc1c(F)cccc1Cl	.	-	.	.	-	.
COc1cc2ccccc2cc1C(=O)Nc1ccc(C)cc1	?	?	-	.	?	-
CCn1c(/C=N/c2nc3ccccc3n2C)nc2ccccc21	-	?	-	-	12.6µM	-
CC(C)CNC(=O)c1cccc(Cn2cc(Cl)cn2)c1	-	-	-	-	-	-
CCNC(=S)N/N=C/c1ccc(OCC(=O)Nc2ccc(OC)cc2)c(OC)c1	-	?	-	-	4.47µM	-
COc1ccc(C(C)=O)cc1CSc1nnc(-c2ccccc2O)n1-c1ccccc1	-	-	-	-	2.8µM	-
C=CCSc1n[nH]c(-c2cccs2)n1	-	?	-	.	11µM	-
CCOc1ccc(Br)cc1C(=O)N/N=C/c1c[nH]c2ccccc12	-	-	?	.	-	-
Cn1c(-c2ccc(F)cc2)cnc1SCC(=O)N1CCCCC1	-	?	-	?	10µM	-
CCOP(=O)(OCC)C(NC(=O)Nc1ccccc1)c1ccccc1 (stereo not drawn)	-	-	-	-	11.2µM	-
C[C@@H]1O[C@H](C2CCCCC2)Cc2[nH][nH]c(=O)c21	.	.	-	-	.	.
C=CCNC(=S)/N=c1/ccccn1C	-	-	?	-	-	-
Cc1c(C(=O)NCc2ccccc2C(F)(F)F)sc(=O)n1Cc1ccc(Cl)c(Cl)c1	-	.	-	-	.	-
c1ccc(Nc2nc(N3CCCCC3)nc(N3CCCCC3)n2)cc1	-	-	-	-	-	-
O=C(Nc1ccccc1)c1cc2ccccc2o1	-	-	-	-	?	-
Cc1ccc(C(OCC(C)(C)C[N+](C)(C)C)c2ccccc2)cc1 (stereo not drawn)	-	-	-	-	-	-
Cc1ccc(NC(=O)O/N=C/c2c(C)nn(C(C)(C)C)c2C)cc1Cl	-	0.282µM	-	-	0.282µM	-
COc1ccc(S(=O)(=O)N2CCCCC2c2cc(C(=O)NCc3cccnc3)no2)cc1 (stereo not drawn)	-	.	-	-	.	-
COc1ccc(S(=O)(=O)NC(=O)C2(C)CCN2C(=O)CCC2CCCC2)cc1OC (stereo not drawn)	-	.	-	-	.	-
SMILES	TGFb inhibitor	Gal4-VP16 FLuc	ATXN viability	ATXN2 expr inh	RORgamma inh	HepG2 tox
Cc1cc(C)c2c(N)c(C(=O)Nc3ccccc3Br)sc2n1	-	-	-	-	-	-
O=C(NNc1nc(Nc2ccccc2)nc(N2CCOCC2)n1)Nc1ccc(Cl)cc1	?	5.62µM	?	-	1.78µM	-
CCCC[C@H]1C[C@@H]1[C@@H]1N(C(C)=O)[C@H](c2cccc(OC)c2)CC12CC2	.	-	.	.	-	.
CCOC(=O)c1cc(C#N)c(SC(C(=O)N2CCCCC2)c2ccccc2)nc1C (stereo not drawn)	-	.	.	.	.	-
CCCc1ccc(S(=O)(=O)N2CCC(c3nnc(-c4cccc(C)c4)o3)CC2)cc1	?	.	.	10µM	.	-
NC(=O)C1CCN(CC(=O)c2c[nH]c3ccc(F)cc23)CC1	-	16µM	-	-	-	-
O=C(OCC(=O)N1CCN(c2ccccc2)CC1)c1cc(F)c(F)cc1Cl	-	.	-	.	.	-
